# ALDH1A1 block: qHTS Assay for Inhibitors of Aldehyde Dehydrogenase 1 (ALDH1A1); Purified ALDH1A1, NADH fluorescence, propionaldehyde substrate; Potency, µM (series often up to 75.3 µM), for the others: top-dose activity, negative = inhibition, hits mostly inhibitors; 7.3% of 220,000 active; AID 1030, 2008;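 note: potency is the fitted concentration of half-maximal effect; plate controls were no enzyme wells and a reference inhibitor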
# PNC inhibitor: High Content Assay for Compounds that inhibit the Assembly of the Perinucleolar Compartment. 3.1% of 140,000 active. PC3M PTB-GFP, PNC prevalence imaging, 16 h; stronger effect = lower value. activity change (PNC), negative = inhibition, % at 10 µM;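 active = readout at or below -70, meaning at least 70% loss of cells showing the perinucleolar compartment, a nuclear body marking cancer cells; inconclusive = readout between -30 and a set limit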;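 note: plate controls were DMSO wells for no effect and camptothecin positive control wells for full effect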
#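 Compounds are pinned in duplicate onto adhered PC3M cells stably expressing GFP-tagged PTB and incubated 16 h at 37 C. Cells are then fixed, nuclei stained with Hoechst, and PNC-positive cells counted.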
# HPGD inh: qHTS Assay for Inhibitors of HPGD (15-Hydroxyprostaglandin Dehydrogenase); 15-hydroxyprostaglandin dehydrogenase [NAD(+)] (Homo sapiens), P15428; purified HPGD, NADH fluorescence kinetic, PGE2 substrate; Potency, µM, without a hit: top-dose activity change, negative = inhibition, most hits filed as inhibitors; 4.3% of 150,000 active; AID 894, 2007; note: potency is the fitted concentration of half-maximal effect
# Target sequence (P15428 whole entry, looked up): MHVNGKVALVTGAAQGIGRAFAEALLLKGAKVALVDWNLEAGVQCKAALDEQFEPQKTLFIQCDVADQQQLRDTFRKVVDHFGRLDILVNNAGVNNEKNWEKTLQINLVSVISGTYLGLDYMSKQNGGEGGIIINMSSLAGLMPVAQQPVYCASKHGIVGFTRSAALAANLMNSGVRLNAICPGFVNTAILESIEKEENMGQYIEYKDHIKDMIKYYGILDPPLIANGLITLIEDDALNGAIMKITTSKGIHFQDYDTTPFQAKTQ
#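 20 nM HPGD preincubated 15 min at room temperature with compound in 50 mM Tris-HCl pH 8, 0.01% Tween 20. Started with 1 mM NAD+ and 30 uM prostaglandin E2; NADH fluorescence (360/450 nm) read 5 times over 30-s intervals, last minus first.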
# Starred values were filed as active, the others as inactive; u = inconclusive; x = no result given; ! = a repeat was not active; [ ] = remark or other dose. The list is not random: actives were taken first. Their share in the collection is about 11%. Unless noted, calls come from the whole dose curve; as a rule, active = well fitted inhibition curve with a large enough effect (not every such curve was filed as active); inconclusive = small, poorly fitted or top-dose-only effect, or another doubt; inactive = no such curve, though single readings can be large or run the other way. Unless noted, % is set by controls: 0 for no effect and ±100 for the full control effect.
SMILES,ALDH1A1 block,PNC inhibitor,HPGD inh
COC(=O)[C@@H]1[C@@H](C(=O)OC)C2(c3ccccc3-c3ccccc32)N(c2ccc(Cl)cc2)N1C#N,u,-11,u
C[C@@H]1O[C@@H](O[C@H]2C[C@@H](O)[C@]3(CO)[C@H]4[C@H](O)C[C@]5(C)[C@@H](C6=CC(=O)OC6)CC[C@]5(O)[C@@H]4CC[C@]3(O)C2)[C@H](O)[C@H](O)[C@H]1O,-6%,-115*,-10%
N#CCN1CCN(c2ccc(C(F)(F)F)cc2)CC1,12%,-21,-3%
CCCC(C)C1(CC)C(=O)NC(=S)NC1=O (configuration not stated),-2%,x,-4%
CN[C@H]1C[C@H]2O[C@@](C)([C@H]1OC)n1c3ccccc3c3c4c(c5c6ccccc6n2c5c31)C(=O)NC4,-8%,-115*,u
CCN1CCN(P2(=O)C=C(c3ccccc3)OC(c3ccccc3)=C2)CC1,14µM*,-29,-7%
O=C(CCl)c1ccc(Cl)cc1Cl,0.16µM*,x,-9%
CN1CCN(c2ccc(NC(=O)C(C)(C)C)cc2)CC1,8%,-12,-6%
CCN(CC)/[N+]([O-])=N/O,-6%,x,-2%
Nc1nc2c(ncn2[C@@H]2O[C@H](CO)[C@@H](O)[C@@H]2O)c(=[SH+])[nH]1.O=[N+]([O-])c1ccc(O)[c]([Hg])c1,0.05µM*,x,0.025µM*
COc1cc2c(cc1OC)[C@H](C)NCC2,3%[20.9 µM],x,0%
Cc1nn(-c2ccccc2)c2c1C(c1ccc3c(c1)OCO3)SCC(=O)N2 (configuration not stated),-16%,18,8.9µM*
ClC1=C(Cl)C(Cl)(Cl)C(Cl)=C1Cl,28µM*,x,-8%
c1ccc(OP(Oc2ccccc2)Oc2ccccc2)cc1,-16%,x,0%
CN1C2CCC1CC(OC(=O)c1ccc(Cl)cc1)C2 (configuration not stated),-11%,-13,-3%
COc1c2c(c(CC=C(C)C)c3oc(=O)c(-c4ccc(O)cc4)c(O)c13)OC(C)(C)C=C2,2%,x,-17%
CC1=C2C3OC(=O)[C@H](C)[C@H]3CC[C@@]2(C)C=CC1=O (some centres not stated),5%,x,2%
CCOc1cc(-c2nc3c(C)cccn3c2NCC2CCCO2)ccc1O (configuration not stated),u,7,u
CCSC(=O)Cl,u,x,-9%
CC(C)(C)c1ccc(C(=O)NC(=S)Nn2cnnc2)cc1,9.5µM*,-2,x
CN1CCN(c2ccc(N)cc2)CC1,32µM*,25,-13%
COc1ccc(Cn2c(=O)oc3ccc(C)cc32)cc1OC,18%,39,-7%
CCOC(=O)N1CCN(Cc2ccccc2F)CC1,14µM*,9,-1%
C=CCOCC1CO1 (configuration not stated),u,x,-10%
CN(C)C1(c2nnnn2CCOC(=O)Nc2ccc(Cl)cc2)CCCCC1,u,56,-12%
SMILES,ALDH1A1 block,PNC inhibitor,HPGD inh
CC(C)[N+](=O)[O-],0%,x,-25%
COc1cc(CCN)c(OC)c(OC)c1,8%[13.5 µM],x,-2%
C[C@H]1O[C@@H](O[C@H]2[C@@H](O)C[C@H](O[C@H]3[C@@H](O)C[C@H](O[C@H]4CC[C@@]5(C)[C@H](CC[C@@H]6[C@@H]5CC[C@]5(C)[C@@H](C7=CC(=O)OC7)CC[C@]65O)C4)O[C@@H]3C)O[C@@H]2C)C[C@H](O)[C@@H]1O,6%,-82*,-4%
CCOCN(C(=O)CCl)c1c(C)cccc1CC,32µM*!,x,-5%
CC(=O)NC(C)Cc1ccccc1 (configuration not stated),-2%,3,-30%
COc1ccc(C(=O)C(Cc2ccccc2)N(C)C)cc1 (configuration not stated),28µM*,u,-4%
N#CCBr,-9%,x,-9%
CCOC(=O)c1cc(C)sc1/N=C/C1C(=O)NC(=S)NC1=O,7.1µM*,x,x
CCOc1c(Cl)cc(CNC(C)C(O)c2ccccc2)cc1OC (configuration not stated),-1%,x,x
CCN(CC)c1ncnc2c1ncn2[C@@H]1O[C@@H](COP(=O)(O)OP(=O)(O)C(Br)(Br)P(=O)(O)O)[C@H](O)[C@H]1O,-6%,x,-18%
Clc1ccccc1Cl,0%,x,-3%

# High-throughput results: PubChem, National Center for Advancing Translational Sciences (NCATS)
